Drawing on ChEMBL document CHEMBL1961873, “Compounds: GSK PKIS; Assays: Nanosyn kinase panel” (2012), this text covers inhibition for four compounds.

Experiment [1] deals with T1, Serine/threonine-protein kinase Nek9 (Homo sapiens) (UniProt Q8TD19).
T1 sequence (whole entry): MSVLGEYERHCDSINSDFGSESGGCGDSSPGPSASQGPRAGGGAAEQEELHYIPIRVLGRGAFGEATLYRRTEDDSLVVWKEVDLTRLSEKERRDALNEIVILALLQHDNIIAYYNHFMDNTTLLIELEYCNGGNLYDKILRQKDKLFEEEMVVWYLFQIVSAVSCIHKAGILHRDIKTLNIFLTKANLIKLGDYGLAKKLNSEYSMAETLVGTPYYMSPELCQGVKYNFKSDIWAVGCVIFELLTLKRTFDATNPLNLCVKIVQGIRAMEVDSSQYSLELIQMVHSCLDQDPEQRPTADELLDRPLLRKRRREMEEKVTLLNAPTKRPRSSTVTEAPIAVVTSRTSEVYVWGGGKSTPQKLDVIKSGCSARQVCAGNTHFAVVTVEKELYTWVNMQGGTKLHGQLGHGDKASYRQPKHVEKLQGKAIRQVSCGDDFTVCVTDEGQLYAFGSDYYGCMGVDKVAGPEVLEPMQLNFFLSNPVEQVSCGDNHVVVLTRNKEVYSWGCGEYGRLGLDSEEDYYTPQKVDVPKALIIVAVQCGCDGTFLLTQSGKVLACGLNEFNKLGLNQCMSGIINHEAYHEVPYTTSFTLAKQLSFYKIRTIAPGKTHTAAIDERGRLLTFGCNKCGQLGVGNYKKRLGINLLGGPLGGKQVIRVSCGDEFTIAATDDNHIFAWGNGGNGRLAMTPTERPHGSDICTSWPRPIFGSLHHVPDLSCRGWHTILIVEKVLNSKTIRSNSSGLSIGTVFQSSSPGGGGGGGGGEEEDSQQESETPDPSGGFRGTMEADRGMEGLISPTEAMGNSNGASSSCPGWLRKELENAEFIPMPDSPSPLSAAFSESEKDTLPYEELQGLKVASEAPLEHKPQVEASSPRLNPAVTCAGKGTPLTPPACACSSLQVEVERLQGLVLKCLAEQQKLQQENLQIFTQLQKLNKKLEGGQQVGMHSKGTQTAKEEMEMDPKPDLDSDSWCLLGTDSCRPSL
The following applies: at 1 µM.

Experiment [2] deals with Serine/threonine-protein kinase PLK1 (Homo sapiens) (UniProt P53350). The settings on record: at 0.1 µM.
Experiment [3] has the same target. The settings on record: at 1 µM.
Experiment [4] has as its target T2, Dual specificity protein kinase TTK (Homo sapiens) (UniProt P33981).
T2 sequence (whole entry): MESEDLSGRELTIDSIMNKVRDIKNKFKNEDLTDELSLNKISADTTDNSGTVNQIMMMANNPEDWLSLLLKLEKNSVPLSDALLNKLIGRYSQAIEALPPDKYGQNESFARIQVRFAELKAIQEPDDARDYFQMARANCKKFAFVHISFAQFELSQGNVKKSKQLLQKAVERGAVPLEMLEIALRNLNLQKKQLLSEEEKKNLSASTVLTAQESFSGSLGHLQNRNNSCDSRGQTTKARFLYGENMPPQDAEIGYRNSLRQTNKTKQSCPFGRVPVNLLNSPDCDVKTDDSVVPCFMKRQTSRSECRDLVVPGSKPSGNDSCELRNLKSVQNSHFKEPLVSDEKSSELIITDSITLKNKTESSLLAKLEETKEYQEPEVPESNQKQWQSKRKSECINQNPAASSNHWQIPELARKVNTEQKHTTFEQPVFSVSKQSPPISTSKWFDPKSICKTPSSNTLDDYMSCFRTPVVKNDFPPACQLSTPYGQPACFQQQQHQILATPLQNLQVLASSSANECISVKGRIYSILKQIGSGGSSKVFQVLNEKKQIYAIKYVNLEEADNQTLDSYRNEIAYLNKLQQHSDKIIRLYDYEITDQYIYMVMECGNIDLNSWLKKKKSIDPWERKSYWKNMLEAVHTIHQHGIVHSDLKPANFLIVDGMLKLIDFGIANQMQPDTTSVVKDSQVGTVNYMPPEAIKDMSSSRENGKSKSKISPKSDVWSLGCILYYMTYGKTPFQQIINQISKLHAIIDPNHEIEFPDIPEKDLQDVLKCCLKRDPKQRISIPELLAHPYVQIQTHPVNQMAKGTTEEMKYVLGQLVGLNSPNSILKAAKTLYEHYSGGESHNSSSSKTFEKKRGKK
The following applies: at 0.1 µM.

The subject of experiment [5] is T3, Receptor-type tyrosine-protein kinase FLT3 (Homo sapiens), P36888 [D835Y].
T3 sequence (whole entry): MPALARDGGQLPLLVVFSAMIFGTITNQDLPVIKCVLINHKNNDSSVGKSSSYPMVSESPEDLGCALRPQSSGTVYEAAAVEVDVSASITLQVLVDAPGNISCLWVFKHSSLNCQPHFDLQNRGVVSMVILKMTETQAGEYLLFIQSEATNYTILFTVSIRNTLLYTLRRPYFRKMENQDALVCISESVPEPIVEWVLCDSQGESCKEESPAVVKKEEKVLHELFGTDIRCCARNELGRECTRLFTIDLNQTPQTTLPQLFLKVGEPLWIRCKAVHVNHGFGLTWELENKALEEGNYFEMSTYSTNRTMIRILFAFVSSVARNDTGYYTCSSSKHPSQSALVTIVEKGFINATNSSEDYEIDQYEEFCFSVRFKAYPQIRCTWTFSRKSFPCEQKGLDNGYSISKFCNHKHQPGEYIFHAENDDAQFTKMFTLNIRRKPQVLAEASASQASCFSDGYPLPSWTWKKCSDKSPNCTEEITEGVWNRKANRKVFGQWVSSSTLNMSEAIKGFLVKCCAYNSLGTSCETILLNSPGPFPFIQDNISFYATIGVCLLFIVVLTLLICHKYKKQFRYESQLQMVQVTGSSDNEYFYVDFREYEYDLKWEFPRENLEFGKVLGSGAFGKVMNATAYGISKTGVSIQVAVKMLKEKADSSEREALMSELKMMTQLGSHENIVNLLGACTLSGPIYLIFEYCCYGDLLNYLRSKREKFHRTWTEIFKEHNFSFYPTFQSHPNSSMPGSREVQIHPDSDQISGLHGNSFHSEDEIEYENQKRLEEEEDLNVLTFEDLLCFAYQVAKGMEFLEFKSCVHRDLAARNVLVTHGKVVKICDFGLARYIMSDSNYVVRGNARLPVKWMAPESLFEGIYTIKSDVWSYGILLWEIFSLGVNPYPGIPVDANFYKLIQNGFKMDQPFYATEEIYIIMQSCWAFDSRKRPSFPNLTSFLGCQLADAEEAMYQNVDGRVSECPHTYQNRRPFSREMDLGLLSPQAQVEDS
The following applies: at 1 µM.

The target of experiment [6] is Vascular endothelial growth factor receptor 3 (Homo sapiens) (UniProt P35916). The settings on record: at 0.1 µM.
Vascular endothelial growth factor receptor 3 (Homo sapiens), sequence (P35916 whole entry): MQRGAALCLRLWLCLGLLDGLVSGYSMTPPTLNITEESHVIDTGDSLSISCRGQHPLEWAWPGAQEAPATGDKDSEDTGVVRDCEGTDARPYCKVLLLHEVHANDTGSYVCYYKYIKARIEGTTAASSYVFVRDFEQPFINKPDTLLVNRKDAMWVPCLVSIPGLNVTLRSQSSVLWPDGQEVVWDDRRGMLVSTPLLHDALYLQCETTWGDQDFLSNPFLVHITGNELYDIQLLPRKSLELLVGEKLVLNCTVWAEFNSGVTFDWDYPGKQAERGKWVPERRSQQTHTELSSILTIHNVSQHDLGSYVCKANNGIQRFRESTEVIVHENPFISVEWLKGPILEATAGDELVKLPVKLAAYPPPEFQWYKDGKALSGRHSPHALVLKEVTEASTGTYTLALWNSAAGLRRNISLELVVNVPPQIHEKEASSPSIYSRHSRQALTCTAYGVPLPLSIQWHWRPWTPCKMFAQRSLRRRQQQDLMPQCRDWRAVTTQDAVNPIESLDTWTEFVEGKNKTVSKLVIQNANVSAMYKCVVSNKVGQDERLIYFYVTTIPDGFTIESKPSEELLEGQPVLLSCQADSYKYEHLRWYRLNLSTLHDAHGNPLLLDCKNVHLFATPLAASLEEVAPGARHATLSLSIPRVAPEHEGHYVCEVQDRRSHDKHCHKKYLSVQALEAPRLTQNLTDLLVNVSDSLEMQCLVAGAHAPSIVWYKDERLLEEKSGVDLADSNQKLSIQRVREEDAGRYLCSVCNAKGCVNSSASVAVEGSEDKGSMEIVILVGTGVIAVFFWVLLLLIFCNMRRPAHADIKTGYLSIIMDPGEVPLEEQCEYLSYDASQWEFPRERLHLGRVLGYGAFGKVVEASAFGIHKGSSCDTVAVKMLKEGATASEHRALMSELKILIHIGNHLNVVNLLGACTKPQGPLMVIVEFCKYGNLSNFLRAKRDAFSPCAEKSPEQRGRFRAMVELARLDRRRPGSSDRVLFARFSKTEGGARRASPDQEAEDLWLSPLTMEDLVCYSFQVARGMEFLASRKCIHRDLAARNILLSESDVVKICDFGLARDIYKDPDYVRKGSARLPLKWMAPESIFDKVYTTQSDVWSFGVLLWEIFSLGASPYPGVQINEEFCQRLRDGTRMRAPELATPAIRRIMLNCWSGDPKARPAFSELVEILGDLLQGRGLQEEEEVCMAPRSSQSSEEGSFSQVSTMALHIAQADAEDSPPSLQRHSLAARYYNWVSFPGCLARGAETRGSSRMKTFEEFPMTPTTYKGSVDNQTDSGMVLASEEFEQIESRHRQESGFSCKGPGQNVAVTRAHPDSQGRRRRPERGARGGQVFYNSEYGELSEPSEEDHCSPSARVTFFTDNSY
Experiment [7] shares this target. The following applies: at 1 µM.
Experiment [8] deals with Macrophage colony-stimulating factor 1 receptor (Homo sapiens) (UniProt P07333). The following applies: at 0.1 µM.
Macrophage colony-stimulating factor 1 receptor (Homo sapiens), sequence (P07333 whole entry): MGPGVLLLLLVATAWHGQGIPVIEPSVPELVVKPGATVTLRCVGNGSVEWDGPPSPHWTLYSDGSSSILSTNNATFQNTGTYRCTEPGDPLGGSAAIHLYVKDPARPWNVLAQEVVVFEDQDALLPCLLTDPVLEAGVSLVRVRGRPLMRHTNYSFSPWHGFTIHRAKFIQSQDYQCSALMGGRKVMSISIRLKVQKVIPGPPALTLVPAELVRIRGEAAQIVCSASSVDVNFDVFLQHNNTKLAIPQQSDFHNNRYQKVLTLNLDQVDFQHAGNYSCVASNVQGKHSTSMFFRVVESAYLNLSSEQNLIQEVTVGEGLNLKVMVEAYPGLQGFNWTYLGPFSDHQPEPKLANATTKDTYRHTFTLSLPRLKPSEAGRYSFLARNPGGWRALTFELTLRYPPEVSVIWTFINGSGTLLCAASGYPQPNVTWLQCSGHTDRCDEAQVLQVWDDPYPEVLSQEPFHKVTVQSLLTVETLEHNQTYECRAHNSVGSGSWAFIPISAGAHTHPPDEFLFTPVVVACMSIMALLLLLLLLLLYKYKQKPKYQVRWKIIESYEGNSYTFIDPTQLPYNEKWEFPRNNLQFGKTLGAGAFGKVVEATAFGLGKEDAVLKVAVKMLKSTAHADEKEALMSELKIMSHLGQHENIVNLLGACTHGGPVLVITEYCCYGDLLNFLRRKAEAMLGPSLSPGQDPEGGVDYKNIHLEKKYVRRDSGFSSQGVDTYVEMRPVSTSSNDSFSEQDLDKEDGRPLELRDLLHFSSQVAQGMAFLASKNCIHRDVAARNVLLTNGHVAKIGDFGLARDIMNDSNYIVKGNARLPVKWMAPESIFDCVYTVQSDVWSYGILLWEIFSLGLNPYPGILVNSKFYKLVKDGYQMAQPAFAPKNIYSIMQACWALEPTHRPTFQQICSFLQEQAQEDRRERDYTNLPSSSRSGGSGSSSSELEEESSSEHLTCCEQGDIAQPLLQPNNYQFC
Experiment [9] shares this target. The following applies: at 1 µM.
Experiment [10] has as its target Tyrosine-protein kinase Fyn (Homo sapiens) (UniProt P06241). The following applies: at 0.1 µM.
Experiment [11] has the same target. The settings on record: at 1 µM.
The target of experiment [12] is Tyrosine-protein kinase HCK (Homo sapiens) (UniProt P08631). The settings on record: at 0.1 µM.
Tyrosine-protein kinase HCK (Homo sapiens), sequence (P08631 2-526 limits assumed): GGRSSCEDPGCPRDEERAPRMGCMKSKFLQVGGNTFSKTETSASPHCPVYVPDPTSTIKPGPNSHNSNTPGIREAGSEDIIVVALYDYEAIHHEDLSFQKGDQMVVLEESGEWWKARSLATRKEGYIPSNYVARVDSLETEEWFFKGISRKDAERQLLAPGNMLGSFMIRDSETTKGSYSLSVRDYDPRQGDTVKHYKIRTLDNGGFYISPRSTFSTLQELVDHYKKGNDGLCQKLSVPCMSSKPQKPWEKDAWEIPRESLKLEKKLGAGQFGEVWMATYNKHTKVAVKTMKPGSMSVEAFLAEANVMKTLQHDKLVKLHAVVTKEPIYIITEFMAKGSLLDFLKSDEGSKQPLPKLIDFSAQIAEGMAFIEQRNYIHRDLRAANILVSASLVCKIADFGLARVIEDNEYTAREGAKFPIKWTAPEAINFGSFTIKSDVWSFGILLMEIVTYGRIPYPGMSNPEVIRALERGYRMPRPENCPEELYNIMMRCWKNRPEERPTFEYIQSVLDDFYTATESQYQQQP
Experiment [13] has the same target. The settings on record: at 1 µM.
Experiment [14] deals with Insulin-like growth factor 1 receptor (Homo sapiens) (UniProt P08069). The settings on record: at 0.1 µM.
Experiment [15] shares this target. The settings on record: at 1 µM.
Experiment [16] has as its target Insulin receptor (Homo sapiens) (UniProt P06213). The settings on record: at 0.1 µM.
For experiment [17] the target is unchanged. The settings on record: at 1 µM.
Experiment [18] concerns the target Insulin receptor-related protein (Homo sapiens) (UniProt P14616). The following applies: at 0.1 µM.
Experiment [19] has the same target. The following applies: at 1 µM.
The target in experiment [20] is T4, Tyrosine-protein kinase ITK/TSK (Homo sapiens) (UniProt Q08881).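 Also: mean percent inhibition of ITK from the GSK PKIS screen.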
T4 sequence (whole entry): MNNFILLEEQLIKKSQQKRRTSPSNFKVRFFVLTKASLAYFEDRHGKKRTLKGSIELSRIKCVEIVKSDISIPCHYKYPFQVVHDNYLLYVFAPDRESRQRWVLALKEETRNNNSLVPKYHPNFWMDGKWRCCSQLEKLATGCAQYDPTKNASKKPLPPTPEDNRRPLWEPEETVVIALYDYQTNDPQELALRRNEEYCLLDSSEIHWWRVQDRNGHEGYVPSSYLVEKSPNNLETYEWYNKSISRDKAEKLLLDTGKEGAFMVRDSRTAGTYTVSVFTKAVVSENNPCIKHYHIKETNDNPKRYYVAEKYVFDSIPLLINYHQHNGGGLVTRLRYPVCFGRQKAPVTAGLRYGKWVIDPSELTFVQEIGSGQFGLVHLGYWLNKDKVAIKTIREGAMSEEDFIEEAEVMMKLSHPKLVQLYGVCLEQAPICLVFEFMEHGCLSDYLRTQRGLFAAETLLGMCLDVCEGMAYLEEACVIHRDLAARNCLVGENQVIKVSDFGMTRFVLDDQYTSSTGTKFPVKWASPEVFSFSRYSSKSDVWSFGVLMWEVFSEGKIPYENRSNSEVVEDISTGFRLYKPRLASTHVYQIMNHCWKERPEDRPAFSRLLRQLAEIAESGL
The following applies: at 0.1 µM.

Tyrosine-protein kinase Fyn (Homo sapiens), sequence (P06241 2-537 limits assumed): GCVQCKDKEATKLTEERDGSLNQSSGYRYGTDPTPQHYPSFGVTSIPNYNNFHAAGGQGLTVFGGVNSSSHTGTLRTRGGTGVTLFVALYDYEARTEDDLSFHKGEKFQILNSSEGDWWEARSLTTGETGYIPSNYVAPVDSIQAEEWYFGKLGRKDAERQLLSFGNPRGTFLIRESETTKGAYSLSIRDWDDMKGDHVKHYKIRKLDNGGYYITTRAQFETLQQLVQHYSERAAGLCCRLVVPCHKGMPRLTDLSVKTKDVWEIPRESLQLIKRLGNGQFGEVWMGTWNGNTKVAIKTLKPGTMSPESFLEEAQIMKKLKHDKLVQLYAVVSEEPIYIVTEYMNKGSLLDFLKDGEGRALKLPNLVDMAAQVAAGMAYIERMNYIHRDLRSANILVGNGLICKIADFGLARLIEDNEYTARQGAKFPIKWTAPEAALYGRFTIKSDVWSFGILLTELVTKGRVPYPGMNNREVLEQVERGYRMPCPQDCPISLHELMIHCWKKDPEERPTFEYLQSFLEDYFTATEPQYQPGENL
Insulin receptor (Homo sapiens), sequence (P06213 28-758 limits assumed): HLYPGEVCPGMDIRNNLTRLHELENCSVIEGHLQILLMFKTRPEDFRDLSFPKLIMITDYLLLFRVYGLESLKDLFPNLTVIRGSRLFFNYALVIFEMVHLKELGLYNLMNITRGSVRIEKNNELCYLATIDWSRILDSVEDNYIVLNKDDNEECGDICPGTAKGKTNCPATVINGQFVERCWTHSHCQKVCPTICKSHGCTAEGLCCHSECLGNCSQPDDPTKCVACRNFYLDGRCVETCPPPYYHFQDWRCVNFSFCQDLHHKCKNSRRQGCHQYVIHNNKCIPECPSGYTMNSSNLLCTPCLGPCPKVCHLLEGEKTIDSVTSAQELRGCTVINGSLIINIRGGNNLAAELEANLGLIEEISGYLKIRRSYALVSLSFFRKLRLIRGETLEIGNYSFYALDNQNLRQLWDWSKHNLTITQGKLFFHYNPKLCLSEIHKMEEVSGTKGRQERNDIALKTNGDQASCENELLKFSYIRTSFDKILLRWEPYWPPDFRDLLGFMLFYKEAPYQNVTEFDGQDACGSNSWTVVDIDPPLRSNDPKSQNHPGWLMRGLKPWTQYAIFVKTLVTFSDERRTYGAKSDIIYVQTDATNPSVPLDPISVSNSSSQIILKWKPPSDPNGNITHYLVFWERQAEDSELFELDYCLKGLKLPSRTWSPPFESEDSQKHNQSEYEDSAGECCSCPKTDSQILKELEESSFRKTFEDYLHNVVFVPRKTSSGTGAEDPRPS
Insulin receptor (Homo sapiens), sequence (P06213 763-1382 limits assumed): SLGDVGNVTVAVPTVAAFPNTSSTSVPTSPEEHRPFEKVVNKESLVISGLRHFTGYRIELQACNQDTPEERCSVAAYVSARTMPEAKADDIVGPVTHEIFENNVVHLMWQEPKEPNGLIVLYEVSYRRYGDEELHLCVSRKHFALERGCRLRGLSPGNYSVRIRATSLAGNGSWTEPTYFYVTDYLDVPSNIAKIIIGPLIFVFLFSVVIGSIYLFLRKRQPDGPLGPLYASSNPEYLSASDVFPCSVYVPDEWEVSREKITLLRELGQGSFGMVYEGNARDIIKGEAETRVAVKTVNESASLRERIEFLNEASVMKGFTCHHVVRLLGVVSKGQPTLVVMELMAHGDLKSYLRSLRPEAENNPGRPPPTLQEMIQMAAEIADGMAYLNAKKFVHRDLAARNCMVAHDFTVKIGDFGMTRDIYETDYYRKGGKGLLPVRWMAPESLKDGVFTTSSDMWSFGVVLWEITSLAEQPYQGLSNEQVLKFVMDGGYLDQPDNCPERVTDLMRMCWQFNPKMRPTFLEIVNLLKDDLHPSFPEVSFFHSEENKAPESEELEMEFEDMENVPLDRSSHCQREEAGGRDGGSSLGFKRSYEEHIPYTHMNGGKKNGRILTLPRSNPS

As to `CC(C)=Cc1cccc2c1/C(=N/Nc1ccc(S(N)(=O)=O)cc1)C(=O)N2`, the inhibition – broadly, the relative decrease from the control value, in per cent – was 1.52% in experiment [1]; -0.43% in experiment [2]; 0.59% in experiment [3]; 11.7% in experiment [4]; 66.6% in [5]; 4.82% in [6]. For the same compound, the inhibition in experiment [7] came to 46.6%; in experiment [8] it was 41.8%; in experiment [9] it was 86.8%; in experiment [10], 4.49%; in experiment [11] it was 27.3%; in experiment [12], 2.33%. Besides, the inhibition in experiment [13] is 21.4%; in [14] it was 2.45%; in experiment [15], 8.58%; in experiment [16], 1.28%; in [17], 13.6%; in experiment [18] it was 1.95%. Besides, the inhibition in [19] is 2.95%; in experiment [20], 0.64%.

For the compound `COc1cc(C)c(NC(=O)CN(C)C)cc1Nc1nc(Nc2cccc(F)c2C(N)=O)c2cc[nH]c2n1`, the inhibition in [1] is 2.11%; in experiment [2], 70.5%; in [3], 92.2%; in [4], 24.2%; in experiment [5], 4.71%; in experiment [6] it was -3.04%. The inhibition in [7] was determined as 1.77%; in [8], 3.71%; in [9] it was 26.6%; in experiment [10], 1.54%; in experiment [11], 2.42%; in experiment [12], 4.13%. The inhibition in experiment [13] amounted to 3.71%; in experiment [14], 93.6%; in [15], 95.5%; in experiment [16], 99.9%; in experiment [17], 99.9%; in [18], 90.8%. The inhibition worked out at 97.7% in experiment [19] and 1.36% in [20].

In the case of `CS(=O)(=O)CCNCc1ccc(-c2ccc3ncnc(Nc4ccc(OCc5ccccc5)c(Cl)c4)c3c2)o1`, the inhibition is 4.02% in [1]; 2.44% in experiment [2]; 2.99% in experiment [3]; 4.06% in [4]; -0.19% in experiment [5]; 3.02% in experiment [6]. In addition, the inhibition in [7] was 2.54%; in [8] it was -2.83%; in experiment [9], 10%; in experiment [10], 2.44%; in experiment [11], 9.03%; in [12], 1.16%. Further, the inhibition was 5.85% in [13]; 5.19% in experiment [14]; -0.77% in [15]; 1.79% in [16]; 1.45% in [17]; -1.48% in [18]. The inhibition in [19] was -1.47%; in experiment [20] it was -0.01%.

For `COc1cc2ncn(-c3cc(OCc4ccccc4Cl)c(C(N)=O)s3)c2cc1OC`, the inhibition in [1] amounted to 55.5%; in experiment [2] it was 93.8%; in experiment [3], 96.3%; in experiment [4], 2.78%; in [5] it was 9.43%; in experiment [6] it was 11.9%. In addition, the inhibition in experiment [7] stood at 54.8%; in [8] it was 1.91%; in [9], 23.7%; in [10], 2.79%; in experiment [11], 23.5%; in [12], 4.09%. For the same compound, the inhibition was 27.1% in experiment [13]; 2.22% in [14]; 2.52% in experiment [15]; 4.5% in [16]; 7.12% in experiment [17]; -1.76% in [18]. Also, the values for the inhibition in experiment [19] and in experiment [20] were 0.06% and 0.4%, respectively.
